# ± gives the standard deviation of the averaged measurements.
# Columns and labels:
# [1] = tested on: DLD1; test: nucleolar normality score relative to DMSO (fraction of DMSO control); RPE1 is a non-cancer human cell line; higher = more normal nucleoli (less nucleolar stress)
# Procedure: (§1)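 Selected screen hits were validated in hTERT lines (BJ5TA, CHON-002, RPE1) and cancer lines (DLD1, HCT116). Cells were immunostained for nucleolin and UBF and the nucleolar normality score was measured per field of view, with 4 fields per drug. Scores are normalized to each cell line's own DMSO control. Dose and time are not stated for this panel.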
# [2] = tested on: HCT116; test: as above
# Procedure: as §1
smiles,measurement,setting,value
CC[C@@]1(O)C(=O)OCc2c1cc1n(c2=O)Cc2cc3ccccc3nc2-1 [Camptothecin],nucleolar normality score,[1],0.402 ± 0.049
same,nucleolar normality score,[2],0.407 ± 0.015
